# ABCB6 inh 2 = human ABCB6 transporter inhibition; K562-ABCB6 porphyrin accumulation, flow cytometry, 1 h; stronger effect = lower value; fluorescence ratio to DMSO, % at 10 µM; 360,000 tested, 0.19% active; AID 602162;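 active means fluorescence ratio to DMSO below 75%, the collection mean minus 3 SD; inconclusive means too few cells collected in the well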;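 further: signal is porphyrin accumulated inside mitochondria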
# Target sequence (Q9NP58 whole entry, looked up): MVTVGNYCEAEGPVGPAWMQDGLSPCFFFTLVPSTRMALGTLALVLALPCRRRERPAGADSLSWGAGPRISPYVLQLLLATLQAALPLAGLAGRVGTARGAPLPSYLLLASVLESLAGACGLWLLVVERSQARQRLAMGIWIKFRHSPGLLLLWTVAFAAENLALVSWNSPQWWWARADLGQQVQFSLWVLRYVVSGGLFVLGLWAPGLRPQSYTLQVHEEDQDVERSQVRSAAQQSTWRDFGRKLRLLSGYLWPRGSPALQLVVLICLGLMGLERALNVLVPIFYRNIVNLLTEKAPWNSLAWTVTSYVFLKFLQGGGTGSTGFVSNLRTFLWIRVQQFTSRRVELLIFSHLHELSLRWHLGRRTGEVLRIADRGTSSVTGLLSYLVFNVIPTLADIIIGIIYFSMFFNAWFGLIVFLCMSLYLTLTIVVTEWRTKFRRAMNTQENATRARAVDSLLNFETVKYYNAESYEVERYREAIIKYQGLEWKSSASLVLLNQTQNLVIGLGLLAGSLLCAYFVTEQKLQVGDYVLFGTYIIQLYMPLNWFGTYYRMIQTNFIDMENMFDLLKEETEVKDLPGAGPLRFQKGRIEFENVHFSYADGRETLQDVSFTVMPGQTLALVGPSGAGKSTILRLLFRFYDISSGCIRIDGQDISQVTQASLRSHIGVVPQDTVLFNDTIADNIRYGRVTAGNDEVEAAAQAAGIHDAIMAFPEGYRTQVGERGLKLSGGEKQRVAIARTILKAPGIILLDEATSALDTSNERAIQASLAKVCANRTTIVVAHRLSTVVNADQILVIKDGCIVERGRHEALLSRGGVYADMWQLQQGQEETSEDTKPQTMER
# PG9 binder = PG9 antibody binding by small molecule. TR-FRET gp120-PG9 antibody binding. inhibition, % at 6.7 µM. 360,000 tested, 0.43% active; in the data active means inhibition above about 8.5%
# Exocytosis inh = lytic granule exocytosis inhibition; TALL-104 LAMP-1 surface exposure, flow cytometry; cells stimulated with thapsigargin and PMA; inhibition, % at 10 µM; 360,000 tested, 0.66% active;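 active means inhibition above about 55%, limit read from the data; inconclusive means no clear call, values can overlap the other calls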
# rCAG RNA binder = molecules binding r(CAG) RNA repeats | inhibition, % at 3 µM | 370,000 tested, 1.3% active | r(CAG) RNA repeat, TO-PRO-1 dye displacement fluorescence;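 active means inhibition above the plate cutoff, the mean of all test compounds on that plate plus 3 SD, cut at about 35% in these data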;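 further: higher means more dye released from RNA so lower well fluorescence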
# rCAG bind conf = r(CAG) RNA repeat binding, confirmation; 4,300 tested, 70% active; TO-PRO-1 dye displacement fluorescence; shares compounds with rCAG RNA binder; inhibition, % at 3 µM;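 active means inhibition above a per-plate cutoff, the mean inhibition of sample wells plus 3 SD, cut at about 35% in these data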;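 further: loss of TO-PRO-1 fluorescence as compound displaces dye from 1x1 AA loop RNA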
# dCAG dye counter = disrupts DNA CAG TO-PRO-1 complex, flagging rCAG hits; shares compounds with rCAG RNA binder; d(CAG) DNA oligo TO-PRO-1 dye displacement, fluorescence; inhibition, % at 3 µM; 4,300 tested, 94% active; AID 652068;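 active means inhibition above its plate's cutoff, the mean test-well inhibition plus 3 SD, cut at about 4.8% in these data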;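 further: hits displace the dye from DNA and so lower well fluorescence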
# dCAG dye DR = DNA CAG dye complex inhibition, dose response counter-screen; shares compounds with rCAG RNA binder; DNA CAG/GTC duplex TO-PRO-1 dye displacement fluorescence; IC50, µM; 250 tested, 20% active; AID 686960; in the data active means IC50 below about 10 µM
# Hits are given with their value; i = inactive; ? = inconclusive; nt = not tested or not shown. Compounds with a hit are over-represented: about 2.5% of the library has one in this group of screens.
SMILES,ABCB6 inh 2,PG9 binder,Exocytosis inh,rCAG RNA binder,rCAG bind conf,dCAG dye counter,others
COc1ccc(NC(=O)c2nc3ccccc3s2)cc1,i,i,i,i,nt,nt,
CCc1ccc(C(=O)/C=C/Nc2ccc(S(=O)(=O)Nc3onc(C)c3C)cc2)cc1,i,i,i,56.9,79.1,36.7,
O=C(O)c1cccc(NC(=S)N/N=C/c2ccccc2OCc2ccc(Br)cc2)c1,i,i,i,80,85,55,
CCOCCCNC(=O)/C(C#N)=C/c1ccc(C)o1,i,i,i,i,nt,nt,
CC1=Nc2ccccc2/C1=C\c1nc(-c2ccccc2)oc1O,i,i,i,60.2,37.0,16.6,
FC(F)(F)c1ccccc1/C=N/n1c(COc2ccccc2)n[nH]c1=S,i,i,i,44,i,5.5,
N#CC1=C(N)SC(N)=C(C#N)C1c1cccc(Oc2ccccc2)c1,i,i,i,60.4,i,11.5,
COc1ccc(-c2cc(C)nc(SCc3cccc(C(=O)O)c3)n2)cc1,i,i,i,47,49,9.7,dCAG dye DR=i
OC[C@H]1OC(O)[C@H](O)[C@@H]1O (stereo partly specified),i,i,i,i,nt,nt,
COc1ccc(OC)c(C(=O)c2c(C)oc3cc([N+](=O)[O-])c(O)c([N+](=O)[O-])c23)c1,i,i,i,35.0,i,i,
COc1cc(/C=C(\C#N)C(=O)NCc2ccccc2)ccc1OCc1ccc(C(=O)O)cc1,i,i,i,43.5,i,5.9,
COC(=O)CSc1nc2cc3c(cc2cc1C)OCCO3,i,i,i,i,nt,nt,
O=c1cc(-c2ccccc2)oc2cc(O)c(O)c(O)c12,i,i,i,38.3,i,14.2,
CC(C)(C)C(=O)c1c(N)[nH]c(C(=O)c2ccccc2)c1-c1ccc([N+](=O)[O-])cc1,nt,i,nt,i,nt,nt,
Cc1ccc(-n2c(O)c(C=Nc3ccccc3-c3n[nH]c(=S)[nH]c3=O)c3ccccc3c2=O)cc1C,i,i,i,77,81,48,
O=C1/C(=C/c2cccs2)SC(=S)N1c1cccc(O)c1,i,i,i,i,nt,nt,
CCOC(=O)c1nn(-c2ccc(C)cc2)c(=O)cc1OCC(=O)N1CCN(c2ccccc2)CC1,i,i,i,i,nt,nt,
CC(C)=CCc1cc(-c2oc3cc(O)cc(O)c3c(=O)c2O)ccc1O,i,i,i,44.5,51.6,24.7,
CCOCCCNC(=O)C(c1ccc(OC)cc1)N(Cc1cccs1)C(=O)c1ccccc1O (stereo unspecified),i,i,i,i,nt,nt,
O=C(Nc1ccc(C(=O)O)cc1)/C(=C\C=C\c1ccccc1)NC(=O)c1cccc(Br)c1,i,i,i,78,80,52,
CC1=Nc2ccccc2/C1=C/c1nc(-c2ccc(C)s2)oc1O,i,i,i,46.2,41.9,21.5,
CC(C)S(=O)(=O)c1nsc2nc(=O)c(/C=C3\C=Nc4ccccc43)c(N)n12,i,i,i,88,85,55,
O=C(Nc1cc(Cl)ccc1C(=O)O)c1ccc(CN2C(=O)c3ccccc3C2=O)cc1,i,i,i,59.3,84.7,72.0,
COc1cc(/C=C2\SC(=S)N(CC(=O)O)C2=O)ccc1OC(=O)c1ccco1,i,i,i,45.5,45.0,13.3,
COc1ccc(NC(=O)Nc2nc3ccccc3s2)cc1,i,i,i,48.3,i,18.3,
SMILES,ABCB6 inh 2,PG9 binder,Exocytosis inh,rCAG RNA binder,rCAG bind conf,dCAG dye counter,others
Fc1ccc(-n2c(CN3CCCCC3)n[nH]c2=S)cc1,i,i,i,i,nt,nt,
O=C(N/N=C/c1ccc(-c2ccccc2Cl)o1)c1ccccc1,i,i,i,i,nt,nt,
COc1ccc(CN2C=C3C(=O)C(C)(OC(=O)CCc4ccccc4)C(=O)C=C3C=C2c2ccc(C#N)cc2)cc1 (stereo unspecified),i,i,i,i,nt,nt,
O=C(CN1CCC(C(=O)c2ccc(Cl)cc2)CC1)NC1CCCC1,i,i,i,i,nt,nt,
Cc1cc(NC(=O)c2cc(-c3ccccn3)nc3ccccc23)no1,i,i,i,i,nt,nt,
Cc1ccc(-n2c(O)c(C=Nc3ccccc3-c3n[nH]c(=S)[nH]c3=O)c3ccccc3c2=O)c(C)c1,i,i,i,72,88,57,
CCc1ccc(NC(=O)c2ccc3c(c2)C(=O)N(Cc2ccco2)C3=O)cc1,i,i,i,34.9,i,14.3,
C=CCC(=O)N(CC)CC1CCCN(CCc2cccc(F)c2)C1 (stereo unspecified),i,i,i,i,nt,nt,
O=C(CSc1ccc2ccccc2c1)Nc1ccc(S(=O)(=O)Nc2nccs2)cc1,i,i,i,74,71,36,
O=C1NC(=O)/C(=C/c2ccc(-c3cc(C(=O)O)ccc3Cl)o2)S1,i,i,i,53,52,15,
CCc1ccc(C(=O)COC(=O)c2cccnc2Cl)cc1,i,i,i,i,nt,nt,
Cc1ccc(S(=O)(=O)N/N=C2/CC(c3ccccc3)Oc3ccccc32)cc1[N+](=O)[O-] (stereo unspecified),i,i,i,42,76,37,
O=C(OCc1cn(Cc2ccc(F)c(F)c2)nn1)N1CCOCC1,nt,nt,nt,i,nt,nt,
O=c1nc2s/c(=C\c3ccc(-c4ccccc4[N+](=O)[O-])o3)c(=O)n2nc1-c1ccccc1,i,i,i,46,51,25,
Cc1noc(C)c1COc1ccc(C(=O)OCC(=O)Nc2ccc(C(=O)N(C)C)cc2)cc1,i,i,i,i,nt,nt,
C[C@@H](c1ccccc1)N1C[C@@H](COCc2ccccc2)Oc2cc(N3CC[C@@H](N(C)C)C3)ccc2S1(=O)=O,i,i,i,i,nt,nt,
C[C@@H]1O[C@@H](n2c3ccc(Cl)cc3c3ccc4c5cc(Cl)ccc5[nH]c4c32)[C@H](O)[C@H](O)[C@H]1O,nt,nt,nt,61.7,60.1,42.0,
COc1cccc(N=Nc2c(=O)[nH]n3c(=O)c4c([nH]c23)CCC4)c1,i,i,i,38.8,i,7.6,
Cc1cc(F)ccc1S(=O)(=O)N1CCCOC1CNC(=O)C(=O)NC1CCCCC1 (stereo unspecified),i,i,i,i,nt,nt,
COc1ccc(C)cc1NC(=O)c1cccc(C(=O)Nc2cc(C)ccc2OC)n1,i,i,i,i,nt,nt,
O=C(CN1C(=O)N/C(=C\c2ccccc2OCc2ccc(C(=O)O)cc2)C1=O)Nc1ccc(F)cc1,i,i,i,59,43,13,
O=C(N/N=C/c1c(O)n(-c2ccccc2Cl)c(=O)c2ccccc12)c1cccnc1,i,i,i,47,i,8.0,
COc1ccc(NC(=O)CN(C)C(=O)C2(c3ccccc3)CCCC2)cc1,i,i,i,i,nt,nt,
COc1cc(/C=C2/SC(=S)N(CC(=O)O)C2=O)ccc1OC(=O)c1ccco1,i,i,i,40.6,46.2,14.8,

# Assay outcomes from PubChem.
